Among the data in PubChem BioAssay (Tox21) are Potency and outcome values, retold here.

Inconclusive results are not listed. Active and inactive are the calls of the source. Unless noted, calls follow the shape of the dose curve; as a rule, active = well fitted curve in the direction sought with a large enough effect in the repeat runs; inconclusive = weak or mixed curves; inactive = no such curve, though single readings can be large; an effect the other way counts as inactive or inconclusive.

The nature of assay [1]: qHTS assay to identify small molecule antagonists of the estrogen receptor alpha (ER-alpha) signaling pathway using the BG1 cell line in the presence of 0.1 nM 17-beta-estradiol - cell viability counter screen (AID 1259241). Also: nearly all actives have a fitted effect of over 40% in size. The method, boiled down: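 The cell line endogenously expresses full-length ER-alpha and carries four EREs driving luciferase. Cells are cultured 5 days hormone-free, treated 22 hr with compounds and 0.1 nM estradiol, then viability is read by fluorescence.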
A general note: qHTS replaces the single test concentration by a dilution series.

Assay [2] can be described thus: qHTS assay to identify small molecule antagonists of the androgen receptor (AR) signaling pathway using the MDA cell line in the presence of 0.5 nM R1881 - cell viability counter screen (AID 1259242). Also: nearly all actives have a fitted effect of over 45% in size. The method, boiled down: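 Fluorescence from CellTiter-Fluor, which reports protease activity of live cells, was read 30 min after reagent addition to MDA-kb2 cells that had been incubated 16 hr with compound and 0.5 nM R1881.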

Assay [3] can be described thus: qHTS assay to identify small molecule HDAC inhibitors (AID 1259364). Also: top concentration of the series differs between compounds; nearly all actives have a fitted effect of over 45% in size. The method, boiled down: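 Endogenous HDAC class I/II activity was measured in wild-type HCT-116 cells by HDAC-Glo luminescence after 2 h compound treatment.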
The nature of assay [4]: qHTS assay to identify small molecule HDAC inhibitors - cell viability counter screen (AID 1259365). Also: series mostly up to about 92 µM; nearly all actives have a fitted effect of over 50% in size. The method, boiled down:
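Viability readout: CellTiter-Glo luminescence. Wild-type HCT-116 cells, 2hr compound treatment following overnight attachment at 37 C.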

The nature of assay [5]: qHTS assay to identify small molecule agonists of the sonic hedgehog signaling (Shh) pathway - cell viability counter screen (AID 1259366). Also: nearly all actives have a fitted effect of over 50% in size. In outline: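 Viability measured fluorometrically (CellTiter-Fluor, 1hr, 37C) in 3T3 Gli1-Luc reporter cells after 23hr compound exposure within a 24hr incubation at 37C/5% CO2.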
Assay [6] is described as follows: qHTS assay to identify small molecule agonists of the sonic hedgehog signaling (Shh) pathway (AID 1259368; calls by dose curve;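 also: NIH/3T3-derived 3T3Gli1-Luc cells carrying a stable Gli1-driven firefly luciferase reporter; series mostly up to about 92 µM; nearly all actives have a fitted effect of over 15% in size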). In outline:
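Luminescent signal was taken as a measure of Gli1-controlled luciferase expression in stably transfected NIH/3T3-derived cells that had been treated for 24 hr with compounds delivered in DMSO.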

Assay [7] in a line: qHTS assay to identify small molecule antagonists of the sonic hedgehog signaling (Shh) pathway (AID 1259369; calls by dose curve; also: nearly all actives have a fitted effect of over 45% in size; also: potency is read from the fitted curve at half-maximal effect). In outline: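 Screening used 3T3Gli1-Luc cells at 2,000 per well, compounds delivered in DMSO, and conditioned medium as agonist stimulus; plates incubated 24hr at 37 C and 5% CO2 before a 30min luciferase step.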
Assay [8] is described as follows: qHTS assay to identify small molecule agonists of the androgen receptor (AR) signaling pathway in the presence of an antagonist - cell viability counter screen (AID 1259379). Also: nearly all actives have a fitted effect of over 25% in size. Also: potency is read from the fitted curve at half-maximal effect. In outline: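 In MDA-kb2 cells (human breast carcinoma, MMTV-luciferase), compounds at 15 concentrations plus 3.0uM nilutamide; 16 hr, 37C, 0% CO2; CellTiter-Fluor fluorescence read for viability.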

Assay [9] is described as follows: qHTS assay to identify small molecule agonists of the estrogen receptor beta (ER-beta) signaling pathway - cell viability counter screen (AID 1259380). Also: nearly all actives have a fitted effect of over 30% in size. Also: potency is read from the fitted curve at half-maximal effect. The method, boiled down:
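Viability of ER-beta-UAS-bla HEK293T cells was determined by CellTiter-Glo luminescence following 16 hr treatment with test compounds at 37C.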

The nature of assay [10]: qHTS assay to identify small molecule antagonists of the estrogen receptor beta (ER-beta) signaling pathway - cell viability counter screen (AID 1259382).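 Also: HEK293T cells carrying ER-beta-UAS-bla reporter stimulated with estradiol; series mostly up to about 92 µM; nearly all actives have a fitted effect of over 55% in size.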 The method, boiled down: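 Tox21 10K library tested in qHTS format on ER-beta-bla HEK293T cells stimulated with 1nM E2; 16 hr treatment at 37C. Same-well CellTiter-Glo luminescence served as the cell viability measure.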

The nature of assay [11]: qHTS assay to identify small molecule antagonists of the sonic hedgehog signaling (Shh) pathway - cell viability counter screen (AID 1259367). Also: nearly all actives have a fitted effect of over 55% in size. In outline:
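Cells: 3T3 Gli1-Luc, 2,000/well, 4 hr pre-incubation. Compounds in DMSO, then conditioned medium. Incubation 24 hr, 37C, 5% CO2. CellTiter-Fluor at 23 hr, 1 hr, fluorescence.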

In assay [12] the target is Estrogen receptor beta (Homo sapiens) (UniProt Q92731). The experiment in a line: qHTS assay to identify small molecule agonists of the estrogen receptor beta (ER-beta) signaling pathway (AID 1259377; active = well fitted activation curve with a large enough effect in the signal ratio in the repeat runs, not every such curve was filed as active; the % refers to the signal ratio). The method, boiled down:
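A UAS-controlled beta-lactamase reporter in ER-beta-UAS-bla HEK293T cells reports receptor activation. Compounds act for 16 hr at 37C in 2% charcoal-stripped serum, and a FRET substrate is read by fluorescence after 2 hours.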

Assay [13] can be described thus: qHTS assay to identify small molecule agonists or antagonists of the thyroid stimulating hormone receptor (TSHR) signaling pathway - wild type cell line counter screen (AID 1259384; calls by dose curve). The method, boiled down: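 Counter screen in untransfected Hek293: compounds (15-point titration, triplicate) plus phosphodiesterase inhibitor Ro20-1724 added after 18 h plating; 30 min RT. Intracellular cAMP via competitive d2/cryptate immunoassay, 1 h incubation.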

In assay [14] the target is Thyrotropin receptor (Homo sapiens) (UniProt P16473). The assay is described as follows: qHTS assay to identify small molecule antagonists of the thyroid stimulating hormone receptor (TSHR) signaling pathway (AID 1259385; calls by dose curve; also: nearly all actives have a fitted effect of over 20% in size). The method, boiled down: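 Antagonist mode: compound-treated TSHR-expressing HEK293 cells were stimulated with 1.5 ng/mL TSH (final) in presence of Ro20-1724 for 30 min at RT. HTRF cAMP detection after 1 h; each compound tested at 15 concentrations, triplicate.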
Chain of Thyrotropin receptor (Homo sapiens) (P16473 whole entry, looked up): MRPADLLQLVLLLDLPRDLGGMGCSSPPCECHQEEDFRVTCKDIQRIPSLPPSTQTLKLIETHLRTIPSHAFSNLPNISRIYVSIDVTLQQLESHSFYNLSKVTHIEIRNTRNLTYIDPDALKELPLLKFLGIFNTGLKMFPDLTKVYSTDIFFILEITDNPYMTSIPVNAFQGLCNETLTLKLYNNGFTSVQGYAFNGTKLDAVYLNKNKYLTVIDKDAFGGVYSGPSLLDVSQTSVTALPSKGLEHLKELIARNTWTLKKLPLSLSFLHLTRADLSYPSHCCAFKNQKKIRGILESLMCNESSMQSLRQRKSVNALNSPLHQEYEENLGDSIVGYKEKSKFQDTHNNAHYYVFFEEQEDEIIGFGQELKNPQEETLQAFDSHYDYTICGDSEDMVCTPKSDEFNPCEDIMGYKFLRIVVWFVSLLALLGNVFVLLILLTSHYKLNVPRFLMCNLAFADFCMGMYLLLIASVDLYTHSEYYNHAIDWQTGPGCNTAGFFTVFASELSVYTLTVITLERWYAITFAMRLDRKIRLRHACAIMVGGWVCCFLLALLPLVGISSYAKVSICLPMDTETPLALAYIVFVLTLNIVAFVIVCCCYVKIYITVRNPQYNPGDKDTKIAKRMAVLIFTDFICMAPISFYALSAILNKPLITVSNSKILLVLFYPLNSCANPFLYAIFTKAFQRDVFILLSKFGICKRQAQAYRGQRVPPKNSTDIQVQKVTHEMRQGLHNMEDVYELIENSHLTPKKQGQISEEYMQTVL

Assay [15] has as its target Estrogen receptor beta (Homo sapiens) (UniProt Q92731). The assay is described as follows: qHTS assay to identify small molecule antagonists of the estrogen receptor beta (ER-beta) signaling pathway (AID 1259378; active = well fitted inhibition curve with a large enough effect in the signal ratio in the repeat runs, not every such curve was filed as active; the % refers to the signal ratio). In outline:
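Antagonist mode: compounds added to beta-lactamase reporter HEK293T ER-beta-UAS cells stimulated with E2 (1nM final), 16 hr at 37C. LiveBLAzer B/G FRET substrate, 2 hours room temperature, fluorescence read-out.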

Assay [16] has as its target Androgen receptor (Homo sapiens) (UniProt P10275). The assay is described as follows: qHTS assay to identify small molecule antagonists of the androgen receptor (AR) signaling pathway using the MDA cell line in the presence of 0.5 nM R1881 (AID 1259243). Also: nearly all actives have a fitted effect of over 50% in size. In outline: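 Inhibition of R1881 (0.5 nM final) induced reporter signal was measured in human MDA-kb2 cells; note the MMTV promoter also responds to GR. Exposure lasted 16 hr at 37C.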

The target in assay [17] is Estrogen receptor (Homo sapiens) (UniProt P03372). The experiment in a line: qHTS assay to identify small molecule antagonists of the estrogen receptor alpha (ER-alpha) signaling pathway using the BG1 cell line in the presence of 0.1 nM 17-beta-estradiol (AID 1259244). Also: nearly all actives have a fitted effect of over 50% in size. In outline: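 Quantitative high-throughput screen in VM7Luc4E2 cells: compound plus 0.1 nM E2 (final), 22 h, 37C, 5% CO2; ONE-Glo added, 30 min room temperature, luminescence measured.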
Chain of Estrogen receptor (Homo sapiens) (P03372 whole entry, looked up): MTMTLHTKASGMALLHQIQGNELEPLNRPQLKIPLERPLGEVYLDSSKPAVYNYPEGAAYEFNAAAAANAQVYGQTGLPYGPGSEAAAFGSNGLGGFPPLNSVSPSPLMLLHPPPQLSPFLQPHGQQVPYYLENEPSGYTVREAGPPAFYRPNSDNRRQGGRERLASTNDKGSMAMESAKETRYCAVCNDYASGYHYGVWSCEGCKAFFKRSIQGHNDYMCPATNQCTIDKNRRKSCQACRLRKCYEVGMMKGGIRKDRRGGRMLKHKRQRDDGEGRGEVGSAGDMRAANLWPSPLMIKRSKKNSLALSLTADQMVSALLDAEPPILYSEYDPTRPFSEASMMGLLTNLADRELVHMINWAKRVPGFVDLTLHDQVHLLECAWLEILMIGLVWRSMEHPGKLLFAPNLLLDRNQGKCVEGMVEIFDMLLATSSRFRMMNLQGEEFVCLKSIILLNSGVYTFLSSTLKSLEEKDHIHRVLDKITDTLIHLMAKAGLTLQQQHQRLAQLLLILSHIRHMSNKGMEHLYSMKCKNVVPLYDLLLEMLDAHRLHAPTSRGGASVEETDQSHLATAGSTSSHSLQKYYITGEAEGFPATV

In assay [18] the target is Androgen receptor (Homo sapiens) (UniProt P10275). The experiment in a line: qHTS assay to identify small molecule agonists of the androgen receptor (AR) signaling pathway in the presence of an antagonist (AID 1259381; calls by dose curve; also: nearly all actives have a fitted effect of over 15% in size). In outline: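 Here, 15-concentration compound series were pin-transferred onto MDA-kb2 MMTV-luciferase cells already dosed with nilutamide (3.0uM final). After 16hr at 37C, ONE-Glo was added and luminescence read 30min later at room temperature.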
Chain of Androgen receptor (Homo sapiens) (P10275 whole entry, looked up): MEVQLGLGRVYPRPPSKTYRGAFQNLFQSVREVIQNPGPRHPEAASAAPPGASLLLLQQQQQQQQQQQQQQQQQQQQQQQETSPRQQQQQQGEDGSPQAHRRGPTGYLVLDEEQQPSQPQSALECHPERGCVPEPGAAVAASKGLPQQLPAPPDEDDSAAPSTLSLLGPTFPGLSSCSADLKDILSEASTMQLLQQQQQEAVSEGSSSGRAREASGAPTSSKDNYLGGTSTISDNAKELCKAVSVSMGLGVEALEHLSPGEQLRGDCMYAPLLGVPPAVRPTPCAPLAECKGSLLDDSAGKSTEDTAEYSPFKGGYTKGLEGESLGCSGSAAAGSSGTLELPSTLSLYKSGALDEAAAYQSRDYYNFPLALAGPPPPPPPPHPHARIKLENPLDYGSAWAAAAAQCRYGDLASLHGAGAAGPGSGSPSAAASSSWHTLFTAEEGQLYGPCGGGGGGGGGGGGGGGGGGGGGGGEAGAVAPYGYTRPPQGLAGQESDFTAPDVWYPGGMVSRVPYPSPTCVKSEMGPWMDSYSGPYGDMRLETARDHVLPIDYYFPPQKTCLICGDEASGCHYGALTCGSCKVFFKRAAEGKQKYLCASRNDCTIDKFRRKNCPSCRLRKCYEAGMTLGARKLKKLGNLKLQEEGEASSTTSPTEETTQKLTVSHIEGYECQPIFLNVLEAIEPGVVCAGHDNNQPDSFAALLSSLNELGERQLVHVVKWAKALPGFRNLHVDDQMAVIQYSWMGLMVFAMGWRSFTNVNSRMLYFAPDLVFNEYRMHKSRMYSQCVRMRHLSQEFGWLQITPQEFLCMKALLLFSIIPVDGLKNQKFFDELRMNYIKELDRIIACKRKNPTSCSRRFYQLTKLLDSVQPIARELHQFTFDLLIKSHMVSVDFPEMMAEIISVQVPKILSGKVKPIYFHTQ

The target in assay [19] is Estrogen receptor (Homo sapiens) (UniProt P03372). The experiment in a line: qHTS assay to identify small molecule agonists of the estrogen receptor alpha (ER-alpha) signaling pathway in the presence of an antagonist (AID 1259383; calls by dose curve; also: top concentration of the series differs between compounds; nearly all actives have a fitted effect of over 15% in size). The method, boiled down: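 In VM7Luc4E2 cells, 4,000 per well, compounds at 15 concentrations were co-incubated 22hr at 37C with 10.0nM final ICI-182,780. Luminescence from the stably transfected 4×ERE-luciferase reporter was recorded 30min after ONE-Glo addition.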

Chain of Estrogen receptor beta (Homo sapiens) (Q92731 whole entry, looked up): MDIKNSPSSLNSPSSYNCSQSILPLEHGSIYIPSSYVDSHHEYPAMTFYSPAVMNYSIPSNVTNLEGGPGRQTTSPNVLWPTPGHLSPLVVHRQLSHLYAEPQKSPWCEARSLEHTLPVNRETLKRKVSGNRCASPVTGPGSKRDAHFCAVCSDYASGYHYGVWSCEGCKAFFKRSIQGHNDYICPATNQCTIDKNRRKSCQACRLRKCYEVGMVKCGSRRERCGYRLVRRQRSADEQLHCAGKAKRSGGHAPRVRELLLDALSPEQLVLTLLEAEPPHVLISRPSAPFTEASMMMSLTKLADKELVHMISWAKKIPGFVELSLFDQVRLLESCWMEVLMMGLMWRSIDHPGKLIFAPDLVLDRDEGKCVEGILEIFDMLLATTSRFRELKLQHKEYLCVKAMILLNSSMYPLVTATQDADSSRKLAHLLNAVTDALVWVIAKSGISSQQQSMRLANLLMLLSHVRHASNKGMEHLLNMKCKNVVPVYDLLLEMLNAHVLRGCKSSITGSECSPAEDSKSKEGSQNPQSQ

Turning to `Nc1nc(Cl)nc2c1ncn2[C@H]1C[C@H](O)[C@@H](CO)O1`, the Potency entry in [1], in assay [2], in assay [3], in assay [5], in assay [6] and in assay [8] was “inactive” each time. Moreover, the Potency entry in assay [9] and in assay [10] was “inactive” each time. In [4], the outcome was inactive. Moreover, in assay [7], the Potency was 0.383 µM (active).
On to `CCC(C)C1N=C(C)C(C)S1` (stereo not given), for which the Potency result in assay [1], in assay [2], in [3], in assay [5], in assay [11] and in assay [6] was “inactive” throughout. For the same molecule, the Potency result in assay [7], in assay [12], in [8], in [9], in assay [10] and in assay [14] was “inactive” each time. In assay [13], the molecule was called inactive.
On to `CC(C(=O)O)c1ccc(/C=C2\CCCCC2=O)cc1` (stereo not given), for which the Potency result in assay [1], in assay [2], in [5], in [11], in [6] and in assay [7] was “inactive” in each case. The Potency result in assay [8], in assay [9] and in assay [10] was “inactive” each time. The molecule was called inactive in assay [4] and in assay [13].
Take `Cc1c(Cl)cccc1[N+](=O)[O-]`: the Potency result in [1], in [2], in [3], in [5], in [6] and in assay [7] was “inactive” throughout. Further, the Potency result in assay [12], in [15], in [8], in [9] and in [10] was “inactive” throughout.
For `CC(C)Cc1nccs1`, the Potency entry in assay [1], in assay [2], in [5], in assay [11], in assay [6] and in assay [7] was “inactive” throughout. Moreover, the Potency result in [12], in assay [15], in assay [9], in [10] and in assay [14] was “inactive” throughout. The call in assay [4] and in [13] was inactive.
Take `NC(=O)c1ccccc1C(N)=O`: the Potency entry in [2], in [16], in assay [17], in [3], in assay [5] and in assay [11] was “inactive” throughout. The Potency entry in [6], in assay [7], in assay [8], in assay [18], in assay [19] and in assay [14] was “inactive” in each case. Besides, the Potency in [9] was 61.4 µM (active). In [13], the molecule was classed as inactive.
Turning to `O=C(NC1CCN(CCc2c[nH]c3ccccc23)CC1)c1ccccc1`, the Potency result in assay [1], in [2], in assay [6], in assay [12], in [15] and in [10] was “inactive” in each case. In addition, the Potency result in [14] was “inactive”. Further, the outcome in [4] was inactive.
As for `Cc1ccc(NC(=O)c2ccc(CN3CCN(C)CC3)cc2)cc1Nc1nccc(-c2cccnc2)n1`, the Potency result in assay [2], in [3], in assay [6], in assay [8], in [18] and in assay [10] was “inactive” each time. Besides, the Potency entry in assay [19] was “inactive”. In addition, the molecule was called inactive in assay [4] and in assay [13]. Moreover, the Potency in assay [7] was 2.66 µM (active).
For `Clc1nc2ccccc2nc1Cl`, the Potency entry in [1], in [17], in [3], in [5], in assay [6] and in assay [7] was “inactive” throughout. Also, the Potency result in assay [12], in [15], in assay [9], in [10], in assay [19] and in [14] was “inactive” throughout. In addition, the molecule was classed as inactive in assay [4] and in assay [13]. In assay [8], the Potency was 24.6 µM (active).
